Data taken from PubChem BioAssay.
Calls of active or inactive are those of the source. Unless noted, no rule for the calls is given here.

Key:
[1] = compounds binding Alexa647 anti-His antibody – biochemical, small-molecule microarray, 635 nm fluorescence, artefact control for SMM control protein annotation, primary screen (AID 1128); conditions: higher = more signal;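 also: score merges feature fluorescence with signal-to-noise for each printed compound spot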
[2] = test system: Human papillomavirus type 1a E7 protein (residues 1-88); assay: HPV1a E7 small-molecule binders, primary screen, biochemical, small-molecule microarray, residues 1-88, 635 nm (AID 1129); conditions: small-molecule microarray binding, fluorescence 635 nm; higher = more signal
[3] = biological target: Focal adhesion kinase 1 (Homo sapiens) (UniProt Q05397); assay: PTK2 protein binding on printed compound slides – biochemical, small-molecule microarray, 635/667 nm fluorescence, BSA, DTT, primary screen (AID 1130); conditions: 635 nm fluorescence, higher = more signal;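 also: composite of spot emission at 667 nm and signal to noise over triplicate slides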
[4] = test system: Fibrinogen (Alexa647-labelled); assay: Alexa647-fibrinogen binding to printed small molecules – biochemical, small-molecule microarray, 635/667 nm fluorescence, artefact control for SMM control-protein annotation, profiling panel (AID 1131); conditions: fibrinogen-A647 binding fluorescence, higher = more signal;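 also: z-score merges 667 nm fluorescence with per-spot signal-to-noise over triplicate slides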
[5] = biological target: Follistatin (Homo sapiens) (UniProt P19883); assay: FST protein binding to printed compounds – biochemical, small-molecule microarray, 635/667 nm fluorescence, primary screen (AID 1132); conditions: 635 nm fluorescence, higher = more signal
[6] = biological target: Fibroblast growth factor 2 (Homo sapiens) (UniProt P09038); assay: basic fibroblast growth factor binding to printed compounds – biochemical, small-molecule microarray, 635/667 nm fluorescence, primary screen (AID 1133); conditions: FGF2, fluorescence 635/667, higher = more signal
[7] = JC-1 mitochondrial potential readout, lung cancer cells – cell-based, A549, JC-1 fluorescence, basal, 24 h, 100 nL, profiling panel (AID 1138); conditions: higher = more signal;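 also: A549 lung adenocarcinoma cells under basal conditions with no added stimulus; test concentration not given here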
[8] = test system: Lefty1; assay: Lefty1 protein binding to printed compounds – biochemical, small-molecule microarray, 635/667 nm fluorescence, primary screen (AID 1139); conditions: fluorescence 635/667, higher = more signal
[9] = test system: wheat germ agglutinin (Triticum aestivum), Alexa647-labelled; assay: Alexa647-WGA lectin binding to printed small molecules – biochemical, small-molecule microarray, 635/667 nm fluorescence, artefact control for SMM control-protein annotation, profiling panel (AID 1140); conditions: WGA-A647 binding, 635 nm fluorescence, higher = more signal;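 also: score merges 667 nm feature emission with signal to noise over triplicate slides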
[10] = biological target: Luciferin 4-monooxygenase (Photinus pyralis) (UniProt P08659); assay: inhibition of purified Photinus pyralis luciferase – biochemical, luminescence, purified enzyme, 2006 set, primary screen (AID 1141); conditions: purified firefly luciferase, SteadyGlo luminescence, 30 min; higher = more signal, called active from +8 up or from −8 down;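 also: cell-free assay with purified firefly luciferase at 100 ng per well in PBS; test concentration not given here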
[11] = test system: Wnt5a (protein binding on small-molecule microarray); assay: small molecules binding Wnt5a protein – biophysical, small-molecule microarray, 635/667 nm fluorescence, primary screen (AID 1142); conditions: 635 nm fluorescence, higher = more signal;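 also: fluorescence read at 667 nm with signal to noise per printed feature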
[12] = ATP-based viability of Huh7 replicon cells – cell-based, CellTiter-Glo luminescence, basal, 48 h, cytotoxicity control for HCV replication inhibitor project, primary screen (AID 1143); conditions: higher = more signal, called active from +8 up or from −8 down;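 also: Huh7 hepatoma cells carrying a hepatitis C replication reporter with no stimulus; test concentration not given here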
[13] = Pseudomonas biofilm growth suppression – PAO1 strain, BacTiter-Glo luminescence, LB-PBS, primary screen (AID 1144); conditions: P. aeruginosa PAO1 biofilm, 12 h, higher = more signal
[14] = basal CRE-LacZ reporter activity in PC12 – cell-based, unstimulated, primary screen (AID 1145); conditions: no forskolin, luminescence, 4.5 h, higher = more signal, called active from +8 up or from −8 down
[15] = forskolin-driven CRE-LacZ activity in PC12 – cell-based, CRE-LacZ reporter, forskolin-stimulated, primary screen (AID 1146); conditions: luminescence, 4.5 h, higher = more signal, called active from +8 up or from −8 down;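 also: PC12 cells with 6xCRE LacZ reporter stimulated by forskolin 10 µM; beta-galactosidase reporter signal reflecting CREB driven transcription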
[16] = biological target: Streptavidin (Streptomyces avidinii) (UniProt P22629); assay: compounds binding control protein streptavidin – biophysical, small-molecule microarray, 635/667 nm fluorescence, artefact control for SMM compound annotation, primary screen (AID 1147); conditions: higher = more signal;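 also: signal reflects streptavidin binding to arrayed compounds as a control protein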
[17] = probe aInhba binding on compound microarray – biochemical, small-molecule microarray, 635/667 nm fluorescence, primary screen (AID 1148); conditions: higher = more signal;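 also: score merges 667nm spot fluorescence with signal-to-noise for antibody binding to printed compounds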
[18] = biological target: Torsin-1A (Homo sapiens) (UniProt O14656); assay: TOR1A wild-type binding on microarray – cell lysate, small-molecule microarray, lysate, 635/667 nm, primary screen (AID 1149); conditions: COS7 hTOR1A-WT lysate, 635 nm fluorescence, higher = more signal
[19] = biological target: Torsin-1A (Homo sapiens) (UniProt O14656); assay: torsin A mutant lysate binding on microarrays – cell lysate, small-molecule microarray, COS7 lysate, 635/667 nm fluorescence, primary screen (AID 1150); conditions: COS7 hTOR1A mutant lysate, 635 nm fluorescence, higher = more signal;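 also: score pools 667 nm emission and signal to noise measuring lysate protein binding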
[20] = test system: Sonic hedgehog protein (Shh); assay: Sonic hedgehog microarray binding compounds – biochemical, small-molecule microarray, 635/667 nm fluorescence, primary screen (AID 1151); conditions: 635 nm fluorescence, higher = more signal;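 also: Shh protein binding to compounds spotted on small-molecule microarray slides; score combines spot fluorescence intensity with signal-to-noise across triplicate slides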

Torsin-1A (Homo sapiens), sequence (O14656 whole entry, looked up): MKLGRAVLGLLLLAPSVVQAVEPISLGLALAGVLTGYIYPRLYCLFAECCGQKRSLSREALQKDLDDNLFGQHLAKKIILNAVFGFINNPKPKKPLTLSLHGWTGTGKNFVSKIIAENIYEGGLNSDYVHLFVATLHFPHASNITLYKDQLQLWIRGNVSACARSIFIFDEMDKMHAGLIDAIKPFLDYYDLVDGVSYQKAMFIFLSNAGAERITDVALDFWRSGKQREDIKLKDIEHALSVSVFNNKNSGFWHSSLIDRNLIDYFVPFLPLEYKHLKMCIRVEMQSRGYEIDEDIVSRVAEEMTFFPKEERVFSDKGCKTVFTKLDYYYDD
Luciferin 4-monooxygenase (Photinus pyralis), sequence (P08659 whole entry, looked up): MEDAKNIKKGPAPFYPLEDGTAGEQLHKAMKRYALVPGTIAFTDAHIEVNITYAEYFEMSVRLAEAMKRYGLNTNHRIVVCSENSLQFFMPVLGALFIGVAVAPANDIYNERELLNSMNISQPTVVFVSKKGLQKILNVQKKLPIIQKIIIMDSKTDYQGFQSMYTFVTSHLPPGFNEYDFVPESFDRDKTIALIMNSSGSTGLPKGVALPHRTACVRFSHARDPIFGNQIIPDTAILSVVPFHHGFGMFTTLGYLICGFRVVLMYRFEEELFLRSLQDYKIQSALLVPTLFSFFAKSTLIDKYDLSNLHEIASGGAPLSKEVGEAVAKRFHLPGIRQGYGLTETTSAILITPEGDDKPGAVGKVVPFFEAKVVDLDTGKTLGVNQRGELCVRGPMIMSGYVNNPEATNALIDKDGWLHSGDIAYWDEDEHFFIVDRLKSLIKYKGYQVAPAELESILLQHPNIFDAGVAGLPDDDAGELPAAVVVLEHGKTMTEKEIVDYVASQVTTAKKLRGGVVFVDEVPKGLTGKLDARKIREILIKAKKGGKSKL
Fibroblast growth factor 2 (Homo sapiens), sequence (P09038 whole entry, looked up): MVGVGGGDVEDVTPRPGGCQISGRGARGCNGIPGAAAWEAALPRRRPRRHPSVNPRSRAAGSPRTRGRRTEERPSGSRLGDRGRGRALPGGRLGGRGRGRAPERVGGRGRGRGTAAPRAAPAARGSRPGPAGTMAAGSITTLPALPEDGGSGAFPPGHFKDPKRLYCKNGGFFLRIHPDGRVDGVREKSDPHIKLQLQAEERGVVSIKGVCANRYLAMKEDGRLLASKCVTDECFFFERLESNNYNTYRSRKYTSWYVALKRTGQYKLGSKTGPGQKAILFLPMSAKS
Streptavidin (Streptomyces avidinii), sequence (P22629 whole entry, looked up): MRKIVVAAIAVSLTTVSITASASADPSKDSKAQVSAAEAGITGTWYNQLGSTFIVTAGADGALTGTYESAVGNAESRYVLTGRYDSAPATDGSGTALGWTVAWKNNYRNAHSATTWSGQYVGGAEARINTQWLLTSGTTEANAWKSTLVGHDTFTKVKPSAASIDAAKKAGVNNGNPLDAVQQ
Follistatin (Homo sapiens), sequence (P19883 whole entry, looked up): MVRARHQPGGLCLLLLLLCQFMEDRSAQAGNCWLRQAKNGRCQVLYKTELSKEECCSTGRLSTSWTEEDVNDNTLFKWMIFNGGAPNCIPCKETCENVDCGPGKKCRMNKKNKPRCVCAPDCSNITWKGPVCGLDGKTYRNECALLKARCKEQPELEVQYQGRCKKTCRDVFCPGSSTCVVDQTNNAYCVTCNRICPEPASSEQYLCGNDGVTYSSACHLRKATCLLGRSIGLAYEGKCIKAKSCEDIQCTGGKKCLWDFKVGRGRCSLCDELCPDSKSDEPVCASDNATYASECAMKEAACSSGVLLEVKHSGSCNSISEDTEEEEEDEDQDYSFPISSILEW
Focal adhesion kinase 1 (Homo sapiens), sequence (Q05397 whole entry, looked up): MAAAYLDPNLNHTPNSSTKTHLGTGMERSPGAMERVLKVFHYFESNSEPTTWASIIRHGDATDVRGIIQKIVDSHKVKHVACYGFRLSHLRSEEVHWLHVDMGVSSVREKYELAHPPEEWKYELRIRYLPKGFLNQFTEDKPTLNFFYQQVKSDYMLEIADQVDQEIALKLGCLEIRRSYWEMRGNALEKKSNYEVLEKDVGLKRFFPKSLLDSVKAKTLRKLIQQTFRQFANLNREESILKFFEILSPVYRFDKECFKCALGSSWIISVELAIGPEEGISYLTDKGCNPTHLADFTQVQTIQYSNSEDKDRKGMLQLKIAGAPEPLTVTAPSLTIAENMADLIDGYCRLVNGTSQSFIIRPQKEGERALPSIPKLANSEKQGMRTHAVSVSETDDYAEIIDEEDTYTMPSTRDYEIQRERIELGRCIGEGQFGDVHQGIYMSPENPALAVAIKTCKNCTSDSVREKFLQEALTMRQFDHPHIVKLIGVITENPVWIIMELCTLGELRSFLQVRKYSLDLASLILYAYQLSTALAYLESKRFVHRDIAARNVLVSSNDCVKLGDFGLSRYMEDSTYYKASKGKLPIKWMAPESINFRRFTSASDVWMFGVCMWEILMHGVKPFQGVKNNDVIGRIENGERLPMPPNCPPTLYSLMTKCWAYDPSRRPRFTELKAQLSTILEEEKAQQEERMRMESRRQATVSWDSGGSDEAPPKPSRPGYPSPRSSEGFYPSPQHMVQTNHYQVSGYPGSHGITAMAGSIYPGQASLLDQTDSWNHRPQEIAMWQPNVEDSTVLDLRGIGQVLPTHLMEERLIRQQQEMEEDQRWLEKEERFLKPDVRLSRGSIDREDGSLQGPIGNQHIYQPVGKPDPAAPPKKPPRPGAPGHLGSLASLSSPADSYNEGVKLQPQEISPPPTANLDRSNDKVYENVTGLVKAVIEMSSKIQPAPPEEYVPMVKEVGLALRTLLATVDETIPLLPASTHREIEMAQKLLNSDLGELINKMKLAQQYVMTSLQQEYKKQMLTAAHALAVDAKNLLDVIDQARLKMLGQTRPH

SMILES | composite z-score [1] | composite z-score [2] | composite z-score [3] | composite z-score [4] | composite z-score [5] | composite z-score [6] | z-score [7] | composite z-score [8] | composite z-score [9] | z-score [10] | composite z-score [11] | z-score [12] | z-score [13] | z-score [14] | z-score [15] | composite z-score [16] | composite z-score [17] | composite z-score [18] | composite z-score [19] | composite z-score [20]
C=CC[C@]12N=C(c3ccc(OCCCO)cc3)O[C@H]1c1ccccc1N(Cc1ccccc1)C2=O | 1.74 | 0.998 | 0.804 | -0.0608 | 1.29 | 1.34 | -1.21 | -0.0331 | 0.442 | -4.07 (inactive) | 0.373 | -3.92 (inactive) | 0.71 (inactive) | -0.389 (inactive) | -1.64 (inactive) | -0.255 | 0.153 | 0.35 | 1.04 | 0.351
COC(=O)C=C(CC(O)c1cccc(Cl)c1)OC (stereo not given) | 1.14 | 1.15 | 0.0918 | 0.6 | -0.431 | -0.0579 | -0.252 | -0.492 | 1.04 | 0.699 (inactive) | 0.321 | -2.41 (inactive) | -0.179 (inactive) | -0.116 (inactive) | -0.809 (inactive) | 0.307 | 1.09 | 0.208 | 1.11 | -0.425
Cc1ccc(S[C@]2(C(=O)NCCN3CCOCC3)CC(=O)N(Cc3ccccc3Cl)[C@@H]2c2ccc(CO)cc2)cc1 | 1.69 | -0.516 | 0.155 | -1.85 | 0.157 | -0.536 | -0.63 | -0.188 | 0.193 | 1.58 (inactive) | -0.0036 | -2.93 (inactive) | -1.98 (inactive) | 0.441 (inactive) | 1.1 (inactive) | -0.625 | -0.255 | -2.16 | 0.269 | -0.143
COCCOC(=O)N1C(=O)[C@@]2(c3ccccc31)[C@H](c1ccccc1OCCO)N1[C@H](c3ccccc3)[C@H](c3ccccc3)OC(=O)[C@H]1[C@@H]2C(=O)Nc1nc2ccccc2s1 | 1.04 | 1.19 | 0.445 | 0.994 | 1.35 | 1.03 | -1.91 | 1.34 | 1.18 | -2.37 (inactive) | 0.212 | -3.78 (inactive) | -0.868 (inactive) | -0.0566 (inactive) | 2.86 (inactive) | 1.14 | 0.113 | 0.421 | 1.25 | 1.81
COc1ccc(COC2OC[C@]3(C)[C@H]4C5=C(CN3C(=O)OC(C)(C)C)[C@H](C)C(CO)C(CO)C5CC[C@@H]24)cc1 (stereo not given in full) | 1.08 | 1.19 | 0.649 | 0.968 | 0.535 | -1.03 | 0.323 | -0.209 | 0.831 | 1.52 (inactive) | 0.0447 | -0.422 (inactive) | 0.669 (inactive) | 0.966 (inactive) | 1.99 (inactive) | 1.25 | 0.483 | 1.32 | 0.156 | 0.0407
CC(C)(C)OC(=O)CC[C@]1(C(=O)NCC(O)CO)COC(c2ccc(OCCCO)cc2)=N1 (stereo not given in full) | 1.97 | 1.22 | 0.472 | 0.936 | -0.255 | -0.473 | -0.328 | -0.35 | 0.879 | 0.438 (inactive) | -0.05 | -0.0229 (inactive) | -0.904 (inactive) | -0.412 (inactive) | -0.0431 (inactive) | 0.873 | -0.003 | 0.746 | 2.65 | -1.31
CCN(CC)c1ccc(N2CC=CC34O[C@@H]5/C=C\CCC(C)OC(=O)C5[C@H]3C(=O)N(C(CO)C(C)C)[C@@H]4C2=O)cc1 (stereo not given in full) | -0.264 | -0.651 | 0.174 | -0.4 | -0.452 | 0.0509 | 0.93 | -0.674 | -0.558 | -1.09 (inactive) | -0.443 | -0.122 (inactive) | 0.805 (inactive) | 0.337 (inactive) | 0.199 (inactive) | -0.826 | -0.108 | -0.918 | -1.32 | 0.661
O=C1C2C=CC(C(O)C(c3ccccc3)c3ccccc3)N(n3cnnc3)C2C(=O)N1Cc1ccccc1 (stereo not given) | 0.305 | 1.21 | 0.638 | 0.977 | 0.552 | 1.54 | -0.806 | 0.0063 | 0.131 | 1.01 (inactive) | 0.159 | -0.0706 (inactive) | 0.738 (inactive) | 0.182 (inactive) | 0.202 (inactive) | 1.12 | 0.057 | 0.0613 | 0.142 | -0.0479
COc1ccc(CCNC(=O)[C@@]2(Sc3ccc(C)cc3)CC(=O)N(C3CCCCC3)[C@@H]2c2ccc(CO)cc2I)cc1 | 0.949 | 1.21 | 0.28 | 0.151 | 0.884 | 0.535 | -0.0279 | 0.569 | 0.396 | 0.645 (inactive) | 0.843 | -2.23 (inactive) | -0.382 (inactive) | -0.168 (inactive) | 1.19 (inactive) | 0.422 | 0.0391 | 0.333 | 0.789 | 0.855
CC[C@@H]1C=C(C(=O)O)[C@H](c2ccco2)N1S(=O)(=O)c1ccc(C)cc1 | 0.2 | -0.522 | 1.32 | -1.13 | 1 | -0.152 | -1.09 | -0.165 | 0.839 | 1.09 (inactive) | -0.291 | 0.433 (inactive) | -0.187 (inactive) | -0.518 (inactive) | 1.1 (inactive) | 0.402 | 0.0228 | -0.282 | 0.222 | 0.374
